Assay in all cases: NCI-60 one-dose screen, 48 h (100 = growth as untreated, 0 = no growth, -100 = all killed)
Holding throughout (settings): 10 µM unless noted

Assay [1] deals with MOLT-4 leukemia.
Assay [2] deals with SR leukemia.
The test system of assay [3] is RPMI-8226 leukemia.
Assay [4] has as its system OVCAR-8 ovarian.
For assay [5], the system named is OVCAR-5 ovarian.
Assay [6] deals with OVCAR-4 ovarian.
Assay [7] relates to SK-OV-3 ovarian.
Assay [8] deals with IGROV1 ovarian.
The test system of assay [9] is OVCAR-3 ovarian.
In assay [10] the test system is HS 578T breast.
Assay [11] has as its system T-47D breast.
The test system of assay [12] is BT-549 breast.
For assay [13], the system named is MDA-MB-435 melanoma.
Assay [14] deals with SW-620 colon.
The test system of assay [15] is MCF7 breast.
Assay [16] deals with HCT-116 colon.
For assay [17], the system named is HCC-2998 colon.
The test system of assay [18] is KM12 colon.
For assay [19], the system named is NCI/ADR-RES ovarian.

From PubChem BioAssay (NCI) come the findings set out here.

Several values for one entry are separate records, joined by “and”; a condition that tells them apart may be missing. Identical values can stand only once. The panel holds about 83,000 compounds, 20% with a hit somewhere; the sample as a whole holds those more often.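 Percent growth is the endpoint: 0 to 100 indicates growth inhibition (40 means 60% inhibition), 0 means no net growth, and negative values indicate cell death.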 Activity calls are given as the source filed them. Rule for the calls: active = growth percent below 10; inactive = the rest.

With `COc1ccc2c(c1)C1(C)CCN(C)CC(C1)C2O` (stereo unspecified), the growth in [1] was 94.1% (inactive); in assay [2] it was 94.2% (inactive); in [3], 98.7% (inactive); in assay [4], 101% (inactive); in assay [5], 99.3% (inactive); in assay [6], 103% (inactive). For the same molecule, the growth in [7] is 107% (inactive); in assay [8] it was 86.9% (inactive); in [9], 109% (inactive); in [10], 116% (inactive); in [11], 95.2% (inactive); in assay [12], 98.2% (inactive). Besides, the growth was 105% (inactive) in assay [13]; 101% (inactive) in assay [14]; 96% (inactive) in assay [15]; 97.8% (inactive) in [16]; 89.9% (inactive) in assay [17]; 102% (inactive) in [18].
In the case of `CC1(C)S[C@H]2CC[C@H]3OC(=O)[C@@H]1N23`, the growth in assay [1] was 75.1% (inactive); in assay [2], 92.6% (inactive); in [3] it was 79.5% (inactive); in assay [4] it was 102% (inactive); in assay [6], 97.2% (inactive); in assay [7] it was 111% (inactive). The growth in assay [8] was 39.4% (inactive); in assay [9], 132% (inactive); in assay [10], 112% (inactive); in assay [19], 93.8% (inactive); in assay [11] it was 104% (inactive); in assay [12], 85.3% (inactive). Also, the growth in [13] was 93.3% (inactive); in [14] it was 113% (inactive); in assay [15] it was 103% (inactive); in assay [16] it was 103% (inactive); in [17], 97.7% (inactive); in assay [18] it was 111% (inactive).
As for `CC[C@H](C)[C@H](NC(=O)c1ncccn1)C(=O)N(C)[C@H](C[C@@H](OC(C)=O)c1nc(C(=O)N[C@@H](Cc2ccccc2)C[C@H](C)C(=O)OC)cs1)C(C)C`, the growth is 20.2% (inactive) in assay [1]; 14.7% (inactive) in [2]; 17.7% (inactive) in assay [3]; 22.8% (inactive) in assay [4]; 50.6% (inactive) in assay [6]; 44.1% (inactive) in assay [7]. In addition, the growth in assay [8] was 49.5% (inactive); in assay [9], -18.4% (active); in [10], 18.3% (inactive); in assay [19], 70.6% (inactive); in assay [11] it was 52.6% (inactive); in assay [12], 5.49% (active). Besides, the growth is -24.6% (active) in assay [13]; 25.8% (inactive) in assay [14]; 18.9% (inactive) in [15]; 2.48% (active) in [16]; 60.9% (inactive) in assay [17]; 16.1% (inactive) in assay [18].
As to `COC12CC3(C)C(C4=CC(=O)OC4)CCC3(O)C3CCC4=CC(=O)CCC4(CO1)C32` (stereo unspecified), the growth was 119% (inactive) in assay [1]; 117% (inactive) in assay [2]; 118% (inactive) in [3]; 99.9% (inactive) in [4]; 99.5% (inactive) in [5]; 105% (inactive) in assay [6]. Besides, the growth was 117% (inactive) in [7]; 98.6% (inactive) in [8]; 118% (inactive) in assay [9]; 103% (inactive) in [10]; 113% (inactive) in [19]; 116% (inactive) in [11]. Moreover, the growth in [13] is 106% (inactive); in assay [14], 105% (inactive); in assay [15] it was 98.1% (inactive); in assay [16], 101% (inactive); in assay [17], 131% (inactive); in assay [18] it was 114% (inactive).
As to `Clc1ccc(COC(Cn2ccnc2)c2ccc(Cl)cc2Cl)c(Cl)c1` (stereo unspecified), the growth was 41.5% (inactive) and 45.3% (inactive) in assay [1]; 65% (inactive) in [2]; 41.2% (inactive) and 54.6% (inactive) in assay [3]; 38.4% (inactive) in assay [4]; 49% (inactive) and 63.2% (inactive) in assay [6]; 79.7% (inactive) and 91% (inactive) in [7]. The growth in assay [8] is 38.3% (inactive) and 22.3% (inactive); in [9], 48.9% (inactive) and 64.2% (inactive); in [10] it was 74.3% (inactive); in assay [19], 21.7% (inactive) and -21.9% (active); in assay [11], 46.4% (inactive) and 36.5% (inactive); in assay [12], 51.8% (inactive) and 40.9% (inactive). Besides, the growth in assay [13] was 8.47% (active) and 20.5% (inactive); in assay [14], 58.3% (inactive) and 62.2% (inactive); in [16], 14.6% (inactive) and 16.1% (inactive); in assay [17], 47.4% (inactive); in [18], 40.2% (inactive) and 43.2% (inactive).
For the molecule `COC(=O)C1=CO[C@@H](C)[C@@H]2CN3CCc4c([nH]c5cc(OC)ccc45)[C@@H]3C[C@H]12`, the growth was 94.8% (inactive) in assay [1]; 92.7% (inactive) in assay [2]; 94.3% (inactive) in [3]; 95.9% (inactive) in assay [4]; 95.6% (inactive) in assay [5]; 107% (inactive) in assay [6]. Besides, the growth is 100% (inactive) in [7]; 100% (inactive) in assay [9]; 94.5% (inactive) in assay [10]; 93.8% (inactive) in [19]; 93.2% (inactive) in assay [11]; 105% (inactive) in assay [12]. In addition, the growth in [13] is 107% (inactive); in assay [14] it was 99.9% (inactive); in assay [15], 91.1% (inactive); in assay [16], 103% (inactive); in [18], 109% (inactive).
For the molecule `CCC(=O)C(CC(C)[N+](C)(C)C)(c1ccccc1)c1ccccc1` (stereo unspecified), the growth in [1] was 104% (inactive); in assay [2] it was 101% (inactive); in assay [3], 109% (inactive); in assay [4], 99.8% (inactive); in assay [5], 96.8% (inactive); in assay [6], 110% (inactive). Also, the growth in assay [7] was 96.6% (inactive); in [8], 101% (inactive); in [9], 70.6% (inactive); in assay [10], 107% (inactive); in [19], 102% (inactive); in [12], 67.5% (inactive). For the same molecule, the growth is 104% (inactive) in [13]; 104% (inactive) in [14]; 90.7% (inactive) in [15]; 93.6% (inactive) in assay [16]; 102% (inactive) in assay [17]; 107% (inactive) in assay [18].
For `N#Cc1ccc(Cl)cc1`, the growth in [1] was 92.5% (inactive); in [2] it was 87% (inactive); in assay [3], 106% (inactive); in [4], 109% (inactive); in [5], 109% (inactive); in assay [6] it was 115% (inactive). Besides, the growth in [7] was 109% (inactive); in [8] it was 104% (inactive); in assay [9] it was 114% (inactive); in assay [19] it was 113% (inactive); in [11], 104% (inactive); in assay [13] it was 117% (inactive). For the same molecule, the growth in assay [14] is 103% (inactive); in assay [15] it was 103% (inactive); in [16] it was 114% (inactive); in [17], 123% (inactive); in assay [18], 115% (inactive).
